“And” between values parts separate entries of the source, which are not always exact repeats. Identical values can stand only once. Results filed as inconclusive are left out. A call without a number means that no potency is given here. Some compounds were tested as several samples or in several runs, with calls that do not always agree. The source made the active and inactive calls. Calls follow the shape of the dose curve; as a rule, active = well fitted cell-killing curve with a large enough effect in the repeat runs; inconclusive = weak or mixed curves; inactive = flat fitted curve, though single readings scatter.
Potency is read from the fitted curve at half-maximal effect.

The assay in a line: qHTS assay to identify small molecule antagonists of the estrogen related receptor (ERR) signaling pathway from Tox21 library - cell viability counter screen (AID 1224834). Also: nearly all actives have a fitted effect of over 30% in size. As to conditions: ERR reporter cells viability, CellTiter-Fluor, 17.5 h; series mostly up to 92.4 µM. From the text:
National Center for Advancing Translational Sciences [NCATS]
NIH Chemical Genomics Center [NCGC]
U.S. Environmental Protection Agency [EPA]
National Institutes of Environmental Health Sciences [NIEHS]
National Toxicology Program [NTP]
U.S. Food and Drug Administration [FDA]
Estrogen related receptors (ERRs), the first orphan nuclear receptors discovered, play an important role in the control of cellular energy metabolism. ERRs are required for high-energy production in response to the environmental challenges. ERR-alpha was also identified as an adverse marker for breast cancer progression; ERR-alpha-positive tumors have a poor prognosis. To screen and to identify environmental compounds that perturb the ERR signaling pathways could provide valuable information for potential therapeutic or preventive measures in the treatment of metabolic disease. To differentiate true ERR antagonists or agonist from cytotoxic substances, the assay is multiplexed with cell viability assay.
Tox21 Assay Protocol Summary:
The ERR cells were dispensed at 2,000 cells/5 ul/well in 1536-well white plates using a Multidrop dispenser. After the assay plates were incubated at a 37 C/5% CO2 incubator for 6 hours, 23 nL of compounds dissolved in DMSO, positive and negative controls or DMSO only was transferred to the assay plate by a pin tool. The plates were incubated at 37 C for 17.5 hours. 1 ul/well of CellTiter-Fluor reagent was added into the assay plates using a Flying Reagent Dispenser. After 30-minute incubation at 37 C/5% CO2, the fluorescence intensity in the plates was measured using a ViewLux plate reader.
As for `O=[N+]([O-])c1ccc2c(c1)Cc1ccccc1-2`, the Potency result was “inactive”.

Regarding `CC1=CC2C3CC(C=C3C)C2C1` (stereo not given), the Potency entry was “inactive”.

With `CC(C)OC(=O)C(C)(C)Oc1ccc(C(=O)c2ccc(Cl)cc2)cc1`, the Potency entry is “inactive”.

As for `O=C(c1ccccc1)c1ccc(O)cc1O`, the Potency was 69.9 µM (active) and inactive.

With `CN(C)C(=N)N=C(N)N`, the Potency result is “inactive”.

With `Cc1ncc[nH]1`, the Potency result is “inactive”.

Consider `CC1=CCC(C(C)(C)O)CC1` (stereo not given), for which the Potency result is “inactive”.

In the case of `c1ccc2cc(Nc3ccc(Nc4ccc5ccccc5c4)cc3)ccc2c1`, the Potency entry is “inactive”.

Take `Cc1cccc(N(C)C(=S)Oc2ccc3ccccc3c2)c1`: the Potency entry was “inactive”.

Regarding `CCC(C)c1ccccc1O` (stereo not given), the Potency result is “inactive”.

On to `O=Cc1ccccc1O`, for which the Potency result is “inactive”.

`Cc1c(OCC(F)(F)F)ccnc1CS(=O)c1nc2ccccc2[nH]1` (stereo not given): the Potency entry is “inactive”.

Regarding `CC(=O)c1ccccn1`, the Potency result is “inactive”.

With `CC(C(=O)O)c1cccc(C(=O)c2ccccc2)c1` (stereo not given), the Potency result was “inactive”.

Take `CC(=O)C1(C)CC2=C(CCCC2(C)C)CC1C` (stereo not given): the Potency entry was “inactive”.

Regarding `CC(C)=CCC/C(C)=C\CO`, the Potency result was “inactive”.

Take `Cc1ccc(C)c(O)c1C`: the Potency result is “inactive”.

In the case of `Cc1cccc(C(=O)O)c1`, the Potency entry was “inactive”.

Take `C/C=C/C(=O)O`: the Potency result is “inactive”.

As for `C[Si](C)(C)O[Si](C)(C)C`, the Potency entry is “inactive”.

With `COC(=O)c1ccccc1`, the Potency result was “inactive”.

Regarding `CN(C)CCC=C1c2ccccc2CCc2ccccc21`, the Potency was 68.6 µM (active) and 48.6 µM (active) and inactive.

`c1cc(-c2ccncc2)ccn1`: the Potency entry is “inactive”.

`COC(C)COC(C)COC(C)CO` (stereo not given): the Potency entry is “inactive”.

Regarding `CN(C)c1nc(N(C)C)nc(N(C)C)n1`, the Potency result is “inactive”.

Consider `O=C(Nc1ccc([N+](=O)[O-])cc1Cl)c1cc(Cl)ccc1O`, for which the Potency is 3.86 µM (active) and 1.3 µM (active).

For the compound `OC1CCCCCCCCCCC1`, the Potency entry is “inactive”.

`CCCCCCCCCC(=O)OC`: the Potency entry is “inactive”.

Turning to `Nc1ccc(S(=O)(=O)Nc2cnc3ccccc3n2)cc1`, the Potency entry was “inactive”.

Turning to `OCCO`, the Potency result is “inactive”.

For the compound `COc1ccc(C(=O)CC(=O)c2ccc(C(C)(C)C)cc2)cc1`, the Potency result was “inactive”.

For `C=CC(C)(CCC=C(C)C)OC(C)=O` (stereo not given), the Potency entry is “inactive”.

Take `C=C(C)C1CC=C(C)CC1` (stereo not given): the Potency entry was “inactive”.

On to `Oc1ccc(O)cc1`, for which the Potency entry was “inactive”.

`Nc1ccc(Cl)cc1Cl`: the Potency entry was “inactive”.

As for `CC(=O)CC/C=C(\C)CCC=C(C)C`, the Potency result was “inactive”.

Take `CC(CCC(=O)O)(c1ccc(O)cc1)c1ccc(O)cc1`: the Potency result is “inactive”.

Turning to `CCCCC(CC)COC(=O)c1ccc(N(C)C)cc1` (stereo not given), the Potency result is “inactive”.

For `O=C(COc1ccc(Cl)cc1)N1CCN(Cc2ccc3c(c2)OCO3)CC1`, the Potency result was “inactive”.

Regarding `CCCCNS(=O)(=O)c1ccccc1`, the Potency entry was “inactive”.

Values taken from PubChem BioAssay (Tox21).
